Assay outcomes as filed in PubChem BioAssay.
The list is not random: actives were taken first. Their share in the collection is about 2.6%.
PABP1 MLLE inh: blocks PAM2 peptide binding to the PABP1 MLLE domain | P11940 | GST-MLLE / FITC-PAM2 fluorescence polarization | inhibition, % at 20 µM | hit rate 0.36% among 360,000 | AID 588489; in the data active = inhibition above about 35%, passing the limit was not always enough;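 note: plate controls were DMSO wells with GST-MLLE for no effect and wells lacking GST-MLLE protein for full effect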
Target sequence (P11940 whole entry, looked up, the tested form may be a part): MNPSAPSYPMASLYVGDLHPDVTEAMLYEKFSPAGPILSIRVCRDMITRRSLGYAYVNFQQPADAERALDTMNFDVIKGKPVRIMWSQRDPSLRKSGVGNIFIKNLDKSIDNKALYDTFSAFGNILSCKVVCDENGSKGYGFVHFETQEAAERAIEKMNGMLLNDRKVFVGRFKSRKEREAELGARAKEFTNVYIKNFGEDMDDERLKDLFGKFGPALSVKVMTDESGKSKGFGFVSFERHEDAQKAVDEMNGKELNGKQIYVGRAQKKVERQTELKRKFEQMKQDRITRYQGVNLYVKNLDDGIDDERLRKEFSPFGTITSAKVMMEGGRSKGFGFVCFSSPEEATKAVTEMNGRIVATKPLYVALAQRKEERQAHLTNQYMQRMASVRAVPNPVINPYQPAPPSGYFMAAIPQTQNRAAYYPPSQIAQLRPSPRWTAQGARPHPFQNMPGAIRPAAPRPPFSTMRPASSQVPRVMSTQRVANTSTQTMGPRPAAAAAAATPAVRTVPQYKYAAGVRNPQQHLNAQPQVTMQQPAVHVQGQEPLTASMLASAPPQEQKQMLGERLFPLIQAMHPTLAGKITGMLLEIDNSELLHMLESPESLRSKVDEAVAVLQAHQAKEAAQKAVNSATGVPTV
PABP polyA inh: PABP-poly(A) binding inhibition. PABP-poly(A) RNA binding, fluorescence polarization. AID 2014. P11940. hit rate 1% among 290,000. calls only at 35 µM;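 note: calls also rest on retests at 20 µM and on dose response follow-up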
AI-2 QS mod: modulates the Vibrio harveyi AI-2 quorum sensing system; activity change, % at 7.5 µM; Vibrio harveyi JMH597 AI-2 luminescence/OD600 ratio, 9 h; active compounds read low; strain lacks LuxN and CqsS sensors; 0 = neutral-control median; AID 2094; hit rate 0.4% among 300,000; in the data active = activity change below about -75%, passing the limit was not always enough; inconclusive = no clear call, values can overlap the other calls;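 note: luminescence divided by OD600 gain over 9 h not by final OD600 alone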
eIF4H inh: inhibitors of RNA binding by human eIF4H; Q15056; eIF4H fluorescence polarization binding assay; inhibition, % at 35 µM; hit rate 0.94% among 290,000; AID 2012;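 note: calls also rest on retests at 20 µM and on dose response follow-up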
ABCB6 inh MLPCN: blocks the human ABCB6 transporter; Q9NP58; K562-ABCB6 porphyrin accumulation, flow cytometry, 1 h; active compounds read low; fluorescence ratio to DMSO, % at 10 µM; hit rate 0.19% among 360,000;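 active = fluorescence ratio to DMSO below 75%, the collection mean minus 3 SD; inconclusive = too few cells collected in the well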;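 note: signal is porphyrin accumulated inside mitochondria; 100% equals median channel fluorescence of DMSO control wells; lower ratio means ABCB6 inhibition with less porphyrin fluorescence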
PHOSPHO1 inh: PHOSPHO1 (human) inhibition. Q8TCT1. AID 1565. recombinant PHOSPHO1, absorbance phosphatase assay. hit rate 1.1% among 290,000. inhibition, % at 13.3 µM; in the data active = inhibition above about 60%
* hit, by the source's call; i = inactive; u = inconclusive; x = no result given; + = active, no number. Unless noted, the rule behind the calls is not given here.

SMILES	PABP1 MLLE inh	PABP polyA inh	AI-2 QS mod	eIF4H inh	ABCB6 inh MLPCN	PHOSPHO1 inh
CC(=O)c1cccc(NC(=O)c2cccc3c(-c4cccnc4)coc23)c1	8	x	x	x	81	x
Cc1ccc(C)c(NC(=S)NNC(=O)c2csc(C(C)C)c2)c1	39*	+	2	13*	90	-11
O=C(O)c1cccc(-n2cccc2/C=C\[N+](=O)[O-])c1	-53	+	28	99	98	-20
O=C(N/N=C/c1cc(Br)c(Br)o1)c1cccnc1	59*	i	-65	u	102	4
Cc1oc(-c2ccccc2F)nc1CSCC(=O)NC1CC1	20	i	11	-6	104	75*
Cc1ccc(COc2ccsc2-c2n[nH]c(=S)n2C)cc1	0	i	22	0	96	107*
S=c1[nH]nc(COc2ccccc2)n1/N=C/C=C/c1ccco1	-54	+	17	81*	97	24
Cc1c(-c2ccccc2)sc(N)c1C(=O)N1CCOCC1	29	i	14	-4	97	74*
O=C(O)C1Sc2[nH]c(=O)sc2C2c3cc(Cl)ccc3OC(=O)C12 (centres undefined)	15	+	11	14	94	89*
CCc1ccccc1NC(=S)Nn1cnnc1	26	i	10	-9	93	61*
N/C(=N\OC(=O)COc1ccc(Cl)cc1)c1cccnc1	-5	i	u	-2	96	-5
COC(=O)Cc1ccc(OC2(C)CCN(Cc3csc4ccccc34)C2)cc1 (centres undefined)	-3	x	x	x	100	x
O=C(N=Nc1c(O)[nH]c2ccccc12)c1ccc(CN2CCOCC2)cc1	-10	i	15	4	103	-29
COc1cc(C(=O)Nc2ccc3c(c2)OCCO3)ccc1-n1cnnn1	7	i	0	-10	101	-57
CC(CNC(=O)CC[C@H]1O[C@@H](n2ccc(=O)[nH]c2=O)[C@H](O)[C@@H]1O)c1ccccc1 (some centres undefined)	10	x	x	x	91	x
COc1ccc(OCC(=O)NCc2nc(-c3ccccc3)no2)cc1	9	x	x	x	97	x
Cc1cc(=O)oc(C)c1C(=O)Nc1ccc2ncccc2c1	42	i	10	125*	103	-9
C/C(N)=C(/C#N)C(=O)CSc1nnc(Nc2c(C)cccc2C)s1	-41	i	29	6	93	67*
CCOC(=O)c1sc(NC(=O)/C=C/c2cnn(CC)c2C)c(C(=O)OCC)c1C	35	i	2	6	94	70*
O=C(NCCOc1cccc2cccnc12)c1cccs1	17	+	24	+	96	11
O=C1/C(=C/c2cccs2)CCC/C1=C\c1cccs1	-20	+	28	72*	111	43
O=C(Nc1cccc(C(=O)N2CCOCC2)c1)C1CCCCC1	x	x	x	x	99	x
COCCn1c(C)cc(C(=O)COc2ccc(C)nc2[N+](=O)[O-])c1C	-15	i	16	115*	106	16
COCCNC(=O)C1(C)CCCN(Cc2cc(-c3ccccc3)nn2C)C1 (centres undefined)	8	x	x	x	95	x
CCN(CC)C(=O)CSc1n[nH]c(=S)n1N	-22	i	24	-2	100	-116
SMILES	PABP1 MLLE inh	PABP polyA inh	AI-2 QS mod	eIF4H inh	ABCB6 inh MLPCN	PHOSPHO1 inh
Clc1ccccc1-c1nnc2sc(-c3ccc4c(c3)OCO4)nn12	-15	i	19	8	100	79*
S=c1[nH]nc(-c2ccc3ccccc3n2)o1	-68	i	21	-6	103	89*
Cc1cc(NC(=O)CSc2nnc(C3COc4ccccc4O3)n2N)no1 (centres undefined)	-41	i	-77*	-10	103	x
Cc1ccc(-n2cccc2/C=C2/C(=N)N3C(=NC2=O)SN=C3S(C)(=O)=O)cc1	-64	i	39	50	97	11
CCOC(=O)COc1ccc2c(C#N)c3ccccn3c2c1	43*	i	13	83	96	-9
CCC(C)CNC(=O)c1[nH]c(C(F)(F)F)nc1-c1ccccc1 (centres undefined)	-4	x	x	x	100	x
CCc1nc2c(OCc3ccc(F)c(F)c3)cccn2c1N(C)C(=O)c1ccc(OC)cc1	7	x	x	x	97	x
COC(=O)c1sc(NC(=O)/C=C/c2ccc(C)o2)nc1C	5	i	17	95*	91	5
CS(=O)(=O)N1CCc2cc(C(=O)OCC(=O)c3ccccc3)ccc21	-2	i	-77*	-2	95	9
CCCCC(CC)Cn1c(N)c(C#N)c2nc3ccccc3nc21 (centres undefined)	-14	+	1	68*	95	9
O=C(NCCNS(=O)(=O)c1ccccc1)c1cc(OCC(F)(F)F)ccc1OCC(F)(F)F	-3	i	6	-7	96	62*
O=C(Nc1ccc(-c2cn3ccsc3n2)cc1)C1CC1	-88	i	16	12	92	88*
CCCNC(=O)c1cc(C2CCCN(C(=O)C3CC3)C2)on1 (centres undefined)	2	x	x	x	102	x
CCN1C(=O)C(C(=O)c2ccccc2)SC1=S (centres undefined)	38*	i	18	20	102	4
O=C(NCc1ccc(Cl)c(Cl)c1)c1cc(C2CCCCN2C(=O)c2ccccc2)on1 (centres undefined)	18	x	x	x	99	x
Cc1cc2cc(CNC(=O)Cc3cccs3)ccc2n1C	39*	i	39	40	110	22
O=[N+]([O-])c1cccc(C(=S)N2CCN(c3ccccc3)CC2)c1	63*	i	17	9	100	79*
O=C(COc1ccccc1)Nc1ccc(S(=O)(=O)N2CCCCCC2)cc1	2	i	u	-3	96	5
Cc1c(NC(C)c2ccccc2O)c(=O)n(-c2ccccc2)n1C (centres undefined)	-2	i	27	-11	54*	13
Cc1cccc(NC(=S)NCc2ccc3c(c2)OCO3)c1	-46	i	-10	-7	103	-4
COC(=O)CCC(=O)OC1(C)C(=O)C=C2C=C3CCCN3C=C2C1=O (centres undefined)	-7	+	32	107*	94	4
O=C1OC(c2cccs2)=N/C1=C\c1ccc(-c2ccccc2Cl)o1	-98	i	24	-12	107	-3
CN(CCc1ccccc1)C(c1cc2ccccc2o1)c1nnnn1C(C)(C)C (centres undefined)	x	x	x	x	95	x
Cc1ccc(C(=O)CSc2nnc(-c3cccnc3)n2N)cc1	-36	i	36	-3	100	21
COc1ccc(S(=O)(=O)NC(=O)C2(C)CCN2C(=O)CC2CCCC2)cc1 (centres undefined)	-9	x	x	x	83	x
